Screening data deposited in PubChem BioAssay by National Center for Advancing Translational Sciences (NCATS).
Hits are enriched below; roughly 3.1% of the tested compounds scored in any of these assays.
KAT2A inh: blocks human GCN5L2 histone acetyltransferase | Potency, µM (highest dose often 58.9 µM), without a hit: top-dose activity change, negative = inhibition, actives largely listed as inhibitors | 0.21% of 390,000 active | GCN5L2 HAT assay, ThioGlo1 CoA-SH fluorescence | Q92830; note: potency is the fitted concentration of half-maximal effect
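Preincubate 20nM GCN5L2 with compound 15 min, RT → add 50uM ThioGlo1 + 75uM H3(1-25) + 70uM acetyl-CoA → read fluorescence 0 and 20 min. Primary qHTS; fluorescent artifacts likely.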
PLK1 PBD block: blocks phosphopeptide binding to human PLK1 polo-box domain | P53350 | Plk1 PBD binding of FITC phosphopeptide, fluorescence polarization | Potency, µM, for inactives: max response, negative = inhibition, actives largely listed as inhibitors | 2.8% of 360,000 active | AID 720504; note: potency is the fitted concentration of half-maximal effect; series mostly up to about 57 µM; nearly all actives have a fitted effect of over 65% in size
PI4K2A inh: PI4K2A (human) kinase inhibition; Q9BTU6; AID 1346378; purified PI4K2A, ADP-Glo luminescence, 1 h; hits give low values; activity change, negative = inhibition, % at 76.9 µM; 0.13% of 420,000 active; in the data active = activity change below about -50%; inconclusive = mostly about -30% to -49%;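 note: -100% = wells without enzyme as full effect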
Target sequence (Q9BTU6 whole entry, looked up): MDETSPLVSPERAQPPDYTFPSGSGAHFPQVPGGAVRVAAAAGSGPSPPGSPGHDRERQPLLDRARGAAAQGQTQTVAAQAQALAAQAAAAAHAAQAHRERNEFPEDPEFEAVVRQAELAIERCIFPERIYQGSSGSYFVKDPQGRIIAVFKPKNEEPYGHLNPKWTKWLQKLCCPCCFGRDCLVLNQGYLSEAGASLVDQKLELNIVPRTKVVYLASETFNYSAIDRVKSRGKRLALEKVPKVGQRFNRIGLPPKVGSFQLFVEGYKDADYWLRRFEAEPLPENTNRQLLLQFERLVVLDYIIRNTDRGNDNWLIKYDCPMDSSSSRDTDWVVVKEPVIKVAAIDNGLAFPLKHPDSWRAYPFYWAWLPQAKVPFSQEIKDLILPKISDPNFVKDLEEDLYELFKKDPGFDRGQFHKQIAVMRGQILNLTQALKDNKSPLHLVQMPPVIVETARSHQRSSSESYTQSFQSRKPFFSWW
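In this quantitative HTS, ADP production by PI4K2A was quantified luminescently after 1 h at ambient temperature; 100 microM adenosine served as plate-quality control.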
VDR inhibitor: vitamin D3 receptor (human) inhibition. P11473. VDR-SRC2-3 peptide fluorescence polarization, 2 h. Potency, µM, without a hit: max response, negative = inhibition, hits mostly inhibitors. 0.93% of 400,000 active; note: potency is the fitted concentration of half-maximal effect
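After 23 nl compound addition and a short centrifugation, plates sat for 2 hours at ambient temperature; polarization of fluorescence then indicated loss of VDR binding to peptide SRC2-3.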
GLS inh: inhibitors of human glutaminase (GLS); GLS enzymatic activity, qHTS titration; Potency, µM (doses to about 45.5 µM), inactives show at the top dose activity change, negative = inhibition, most hits filed as inhibitors; 0.21% of 410,000 active; note: potency is the fitted concentration of half-maximal effect
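Assay buffer: 45 mM KH2PO4 pH 8.2, 0.02% Tween-20. hKGA acts on L-glutamine (1 mM solution added); product glutamate is reported by an oxidase/peroxidase Amplex Red coupling, with fluorescence taken at baseline and 30 min.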
* hit, by the source's call; i = inactive; ? = inconclusive; · = not tested or not shown; [ ] = another dose, or the depositor's remark. Unless noted, calls come from the whole dose curve; as a rule, active = well fitted curve in the direction sought with a large enough effect; inconclusive = small, poorly fitted or top-dose-only effect, or another doubt; inactive = no such curve, though single readings can be large; an effect the other way counts as inactive or inconclusive. Unless noted, % is set by controls: 0 for no effect and ±100 for the full control effect.

SMILES	KAT2A inh	PLK1 PBD block	PI4K2A inh	VDR inhibitor	GLS inh
Cc1nc(NC(=O)C2CC2)sc1C(=O)Nc1ccccc1	-4%	-1%	2	12%	3%
CN1CCN(S(=O)(=O)c2ccc(NC(=S)NC(=O)c3ccc(Cl)cc3)cc2)CC1	-8%	19µM*	1	-16%	10%
Cc1cccc(/C=N/n2c(COc3ccccc3)n[nH]c2=S)c1	-6%	24µM*	-1	-7%	7%
CC(C)c1cc(C(=O)Nc2sc3c(c2C#N)CCC3)no1	-9%	24µM*	2	1%	11%
C=CCn1c(COc2ccc(C)cc2)nnc1SCc1ccc([N+](=O)[O-])cc1	·	·	-2	·	·
COc1cc(/C=C/C(=O)c2ccc(C)c([N+](=O)[O-])c2)cc(OC)c1O	2%	-17%	-11	?	23%
CCOC(=O)c1c(Nc2ccc(C)c(C)c2)nnc(-c2ccccc2)c1-c1ccccc1	-16%	·	5	-11%	-6%
COc1ccc(-c2cn3cc(C)ccc3n2)cc1OC	?	-3%	-4	-2%	5%
CCC(C)(C)NC(=O)c1cccc(NC(=O)C(C)C)c1	4%	21µM*	3	-6%	2%
CCNC(=O)NC(=O)COC(=O)c1ccccc1SCC(=O)NC(=O)NCC	-10%	2.7µM*	-28	?	?
COc1ccc(C(=O)NNc2ncnc3c2cnn3-c2ccc(C)c(Cl)c2)cc1	-2%	·	1	5%	-12%
CCCCC(=O)NC(c1ccc(N(C)C)cc1)c1ccc2cccnc2c1O (centres undefined)	-7%	27µM*	6	-27%	54%
CC1(C)SC(=S)N(/N=C/c2ccccc2O)C1N(O)C(=O)Nc1ccccc1 (centres undefined)	-16%	-5%	1	12%	1µM*
O=C(O)Cn1cnnn1	·	·	1	·	·
CCC(NC(=O)Nc1ccc(O)cc1)(C(F)(F)F)C(F)(F)F	2%	-5%	-52*	-11%	10%
C/C(=N/NC(=O)c1ccc(Br)o1)c1cccc(NC(=O)c2ccc(C)o2)c1	-3%	7.5µM*	-3	?	?
S=C1Cc2ccccc2N1	8%	12µM*	?	2.2µM*	-4%
CCOC(=O)CNC(=O)CSc1nnc(-c2ccco2)n1N	-3%	0%	4	15%	-1%
CCOC(=O)/C=C/[C@H]1CCc2cccc(Cl)c2O1	-7%	21µM*	0	-25%	6%
C=CCN1C(=O)[C@@H](CC(=O)NCc2cccc3ccccc23)[C@]2(C(=O)OC)CCCCC=C12	·	·	-6	·	·
CCOC(=O)c1cc(-c2ccccc2)n(CCCC(=O)Nc2ccc(C)c(Cl)c2)c1C	-14%	·	-2	7%	-11%
O=C(Nc1ccc2ccccc2c1)C1CC2CCC1C2 (centres undefined)	·	·	0	·	·
NC(=O)c1ccc(N2CCN(c3ccccc3O)CC2)c([N+](=O)[O-])c1	-2%	-13%	4	-16%	11µM*
c1ccc(Cc2nnc3sc(-c4ccc5c(c4)OCCO5)nn23)cc1	-9%	-7%	-4	0%	-17%
O=C1C(Cl)=C(N2CCN(c3ccccc3[N+](=O)[O-])CC2)C(=O)c2ccccc21	-3%	?	?	40µM*	11%
SMILES	KAT2A inh	PLK1 PBD block	PI4K2A inh	VDR inhibitor	GLS inh
CC(C)c1ccc(C2(O)C(=O)Nc3cc(Br)ccc32)c(O)c1 (centres undefined)	-14%	27µM*	4	?	23%
CC(/C=C1\SC(=S)N(c2ccc(C(=O)O)cc2)C1=O)=C\c1ccccc1	-28%	24µM*	-6	89µM*	?
CCN1CCCCC(NC(=O)c2cc(OC)c(OC)c(OC)c2)C1=O (centres undefined)	·	·	-3	·	·
c1ccc(Cc2nnc3sc(-c4ccncc4)nn23)cc1	-1%	?	-3	4%	-14%
C[C@H](CCC(=O)N(c1ccccc1)c1ccccc1)CC1CCCCC1	·	·	-2	·	·
C/C(=N\NS(=O)(=O)c1ccc(C)c([N+](=O)[O-])c1)c1cccs1	-4%	?	0	-14%	0%
Cn1cc(C(=O)NCc2ccc(F)cc2)cn1	0%	24µM*	0	1%	0%
COc1ccc(NC(=O)c2nnn(Cc3cccc(F)c3)c2N)c(OC)c1	-1%	-8%	1	-10%	-3%
Cc1cccnc1Nc1nc(-c2ccc(O)cc2O)cs1	-2%	19µM*	-13	-9%	42%
CC(C)CNC(=O)COC(=O)c1c2c(nc3ccccc13)/C(=C/c1cccs1)CC2	?	0%	-7	-7%	?
COc1ccc2oc(=O)c(/C(C)=N/Nc3ccccc3)cc2c1	-20%	19µM*	-12	-5%	-6%
Cc1cccc(-c2cc3nc(C)cc(NCCCn4ccnc4)n3n2)c1	3%	24µM*	-13	3%	4%
COC(=O)c1ccc(NC(=S)N2CCN(C(=O)c3ccco3)CC2)cc1	-15%	19µM*	3	-4%	-3%
N#Cc1c(-c2ccccc2)cc(-c2ccccc2)nc1SCC(=O)NCC(=O)O	5%	24µM*	5	?	?
CS(=O)(=O)N1CCC(C(=O)NCc2ccco2)CC1	-4%	-4%	-1	-3%	-23%
O=c1c(-c2ccco2)nc2ccccc2n1C(CCc1ccccc1)c1nc2ccccc2[nH]1 (centres undefined)	·	3µM*	-10	·	·
Cc1cccc(-n2c(C)nc3cc(C(=O)N4CCOCC4)ccc32)c1	-1%	27µM*	5	?	-8%
Nc1nc2n(n1)C(=O)CC(c1ccccc1)N2 (centres undefined)	-2%	27µM*	2	5%	6%
CC(C)NC(=O)N(C)C[C@H]1Oc2c(NC(=O)Cc3ccccc3)cccc2C(=O)N([C@H](C)CO)C[C@@H]1C	2%	27µM*	-3	?	3%
CCCN(CC(=O)Nc1ccccc1OC)Cc1c(O)ccc2ccccc12	-9%	9.5µM*	4	?	-24%
COC(=O)CCCCCCCCC(O)CN(C)C (centres undefined)	2%	27µM*	0	?	52%
Cc1ccc(S(=O)(=O)/C=C\C#N)cc1	28µM*	·	·	2.8µM*	·
N#Cc1c(C(F)(F)F)cc(-c2ccccc2)nc1SCC(=O)Nc1sc2c(c1C#N)CCC2	-7%	30µM*	-2	-4%	12%
Nc1ccc(O)c2c1C(=O)c1ccccc1C2=O	?	?	-29	?	7.9µM*
